Screening data: PubChem BioAssay, Broad Institute
The full list was thinned out, with hits kept by preference.
Hedgehog inh: blocks Sonic Hedgehog signaling; Shh-LIGHT2 Gli-luciferase reporter, 30 h; inhibition, % (no concentration beside the values); 2.1% of 22,000 active; AID 2313;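 active = mean inhibition across valid replicates above about 65%, limit read from the data; inconclusive = mean under the limit, yet half or more replicates past it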;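 note: pathway switched on by Shh-conditioned medium diluted 1 in 25 in low serum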
YB-1 expression: YB-1 expression inhibition. U2OS, qRT-PCR YB-1 vs CDIP delta delta Cp, 16 h; stronger effect = higher value; zero = DMSO, each unit about twofold. delta delta Cp (YB-1 minus CDIP) (concentration not given with the values). 0.37% of 30,000 active. AID 434959;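 active = delta delta Cp rounded down to an integer at or above 3, about 3 SD of DMSO wells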;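 note: higher means less YB-1 transcript or more CDIP transcript relative to DMSO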
MITF inhib: inhibitors of MITF | TRPM1 promoter luciferase, luminescence, 24 h | inhibition, % (no concentration beside the values) | 0.28% of 37,000 active | AID 2240; in the data active = inhibition above about 85%; inconclusive = no clear call, values can overlap the other calls; inactive = below about 68%;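 note: human melanocyte line stably carrying TRPM1 promoter luciferase reporter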
PD-1 reverse act: activators reversing PD-1 mediated T-cell inhibition; primary human CD4 T cells, PD-L1 beads, CellTiter-Glo 96 h; activation, % (test concentration not listed); 29,000 tested, under 10 active; AID 2316; call rule not given here;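 note: 0% = median vehicle wells and 100% = positive control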
An asterisk follows results filed as active; ? = inconclusive; nt = not tested or not shown; ! = not active in a repeat.

SMILES	Hedgehog inh	YB-1 expression	MITF inhib	PD-1 reverse act
CC(C)c1c(O)ccc2c1CCC1C(C)(C)CCC[C@]21C (stereo partly specified)	?	-0.2	106*	nt
C=C(C)C(=O)O[C@H]1C[C@@]2(C)O[C@@H]2[C@H]2O[C@H]2C(=C)[C@@H](O)[C@H]2OC(=O)C(=C)[C@@H]21	8	-0.51	nt	nt
CCC(=O)NC(c1ccco1)c1cc(Cl)c2cccnc2c1O (stereo unspecified)	104*	-0.17	46	0
Cc1ccc(OCC(=O)Nc2cccc(C(=O)O)c2)c(Br)c1	nt	nt	87*	nt
C[C@@H]1CN([C@H](C)CO)C(=O)c2cccc(NC(=O)c3ccncc3)c2O[C@H]1CN(C)S(=O)(=O)c1ccccc1	-2	1.1	-8	2
Cc1noc(C)c1S(=O)(=O)Nc1cccc2c1O[C@@H](CN(C)S(=O)(=O)c1ccc(Cl)cc1)[C@@H](C)CN([C@H](C)CO)C2=O	67*	0.45	7	-1
C=C(C(=O)O)[C@@H]1CC[C@@]2(C)CC[C@@H](O)C(=C)C2C1 (stereo partly specified)	-19	3.6*	-2	-1
Cn1c(SCCCN2C(=O)c3cccc4cccc(c34)C2=O)nnc1-c1ccncc1	nt	nt	-63	0
CC(C)NC(=O)N(C)C[C@H]1Oc2c(NC(=O)NC3CCCCC3)cccc2C(=O)N([C@H](C)CO)C[C@H]1C	69*	-0.41	2	0
CCOC(=O)c1c(NC(=O)c2ccc(Cn3cc(Cl)cn3)o2)sc2c1CCCCC2	nt	nt	26	-2
COCCOC(=O)N1C(=O)[C@@]2(c3cc(C#Cc4ccc(OC)cc4)ccc31)[C@H](C(N)=O)[C@H]1C(=O)O[C@H](c3ccccc3)[C@H](c3ccccc3)N1[C@@H]2c1ccccc1OCCO	nt	9.5*	nt	nt
COc1ccc(S(=O)(=O)Nc2ccc3c(c2)C(=O)N([C@H](C)CO)C[C@@H](C)[C@@H](CN(C)Cc2ccc(Oc4ccccc4)cc2)O3)cc1	68*	-0.42	40	-1
Cc1ccc(S(=O)(=O)N(C)C[C@@H]2Oc3c(NS(=O)(=O)c4c(C)noc4C)cccc3C(=O)N([C@H](C)CO)C[C@@H]2C)cc1	42	0.17	-6	-2
C[C@H](CCC(=O)O)[C@H]1CCC2C3C(=O)CC4CC(=O)CC[C@]4(C)C3CC(=O)[C@@]21C (stereo partly specified)	-43	-0.28	-15	nt
CCOC(=O)c1oc2ccc(C=NC(C)(C)C)c(Cl)c2c1C	-66	-0.07	-57	0
Cc1cc(C)c2c(c1C(=O)Nc1cccc(C(F)(F)F)c1)CC(C)(C)C2=O	86*	-0.34	60	0
Cc1ccc(S(=O)(=O)N(C)C[C@@H]2Oc3ccc(NC(=O)Nc4ccc(F)cc4)cc3C(=O)N([C@@H](C)CO)C[C@@H]2C)cc1	3	0.32	-41	nt
Cn1c(N2C(=O)c3cccc4cccc(c34)C2=O)nc2ccccc21	86*	0.26	-25	0
Cc1c(O)cc(O)c2c1OC(c1ccccc1)CC2=O (stereo unspecified)	-8	0.33	-3	-1
CN1CCN(CCCN2c3ccccc3Sc3ccc(Cl)cc32)CC1	75*!	-0.14	4	nt
N#CC1=C(N)Nc2c(c(=O)oc3ccccc23)C1c1ccc(Br)cc1 (stereo unspecified)	72*	-0.4	25	-4
CC1CCc2c(sc3ncn(CC(=O)Nc4ccccc4F)c(=O)c23)C1 (stereo unspecified)	nt	nt	-14	1
COc1ccc(-c2coc3cc(O)ccc3c2=O)c(OC)c1	80*	-0.14	-6	nt
O=C(CCCN1C(=O)c2cccc3cccc(c23)C1=O)Nc1ccccc1Br	nt	nt	-6	nt
COc1ccc(OC)c(-n2c(=S)[nH]c3cc(C(=O)NCc4ccc(F)cc4)ccc3c2=O)c1	77*	-0.18	4	0
SMILES	Hedgehog inh	YB-1 expression	MITF inhib	PD-1 reverse act
Cc1ccc(S(=O)(=O)N(C)C[C@H]2Oc3c(NC(=O)Nc4ccc5c(c4)OCO5)cccc3C(=O)N([C@@H](C)CO)C[C@H]2C)cc1	-7	0.019	10	-2
C/C(=C/CCC(CO)C1CCC2(C)C3CCC4C(C)(C)C(OC5OC(CO)C(O)C(O)C5O)CC(O)C45CC35CCC12C)COC1OC(CO)C(O)C(O)C1O (stereo unspecified)	3	0.17	nt	nt
COc1ccccc1N1CCN(CCCCNC(=O)c2ccc(-c3ccc(C(C)=O)cc3)cc2)CC1	92*	0.1	4	nt
Cc1ccc(S(=O)(=O)N(C)C[C@H]2Oc3c(NC(=O)NC4CCCCC4)cccc3C(=O)N([C@@H](C)CO)C[C@H]2C)cc1	11	-0.26	13	-4
CCCc1c(C(=O)OCC)c(C(=O)OCC)c2c(-c3ccccc3)nc(N3CCOCC3)nn12	78*	3.2*	25	-1
C[C@@H]1CN([C@@H](C)CO)C(=O)c2cc(NC(=O)Cc3cn(C)c4ccccc34)ccc2O[C@@H]1CN(C)Cc1ccc(C(F)(F)F)cc1	24	-0.026	39	-1
COc1ccc(C(=O)Nc2ccc(Cl)cc2)cc1S(=O)(=O)Nc1ccc(Cl)cc1	-23	0.027	27	-1
CCOc1ccc(C2(C)CC(C)(C)Nc3ccccc32)cc1 (stereo unspecified)	1	-0.3	5	1
CSc1ccccc1NC(=O)CN(c1cc(C(F)(F)F)ccc1Cl)S(C)(=O)=O	nt	nt	4	1
O=C(/C=C/c1ccc(O)c(O)c1)OCCc1ccccc1	77*	0.16	-32	-11
O=C1c2ccccc2C(=O)N1C(CO)C(O)c1ccccc1 (stereo unspecified)	-21	0.2	11	1
CC(C)(C)c1ccc(-c2[nH]nc(NS(=O)(=O)c3ccccc3)c2Br)cc1	95*	-0.085	13	0
CCOC(=O)c1oc2ccccc2c1CO	97*	0.15	27	0
Cc1ccc(S(=O)(=O)N(C)C[C@@H]2Oc3c(NC(=O)C4CCCCC4)cccc3C(=O)N([C@H](C)CO)C[C@@H]2C)cc1	70*	0.26	6	0
CC(C)Oc1ccc2c(=O)cc(-c3ccccc3)oc2c1	42	0.11	71	nt
C[C@@H]1CN([C@H](C)CO)C(=O)Cc2cc(NC(=O)CCC(F)(F)F)ccc2O[C@H]1CN(C)C(=O)Nc1ccc(C(F)(F)F)cc1	-18	-0.084	-7	2
COc1cccc(OC)c1C(=O)N(Cc1nc(-c2ccc(Cl)cc2)no1)C(C)C	nt	nt	-1	-1
Clc1ccc(-c2csc3ncnc(SCc4ccco4)c23)cc1	nt	nt	23	-2
[N-]=[N+]=NCc1ccccc1C[C@@]1(C(=O)NCC(O)CO)N=C(c2ccc(OCCCO)cc2)O[C@@H]1c1ccccc1 (stereo partly specified)	nt	9.1*	nt	nt
C[C@H](CO)N1C[C@H](C)[C@H](CN(C)S(=O)(=O)c2ccc(F)cc2)Oc2c(NC(=O)NC3CCCCC3)cccc2C1=O	93*	-0.19	51	-2
C[C@@H]1CN([C@@H](C)CO)C(=O)c2cccc(NC(=O)C3CC3)c2O[C@@H]1CN(C)C(=O)Nc1ccc2c(c1)OCO2	23	3.7*	-13	3
CCOC(=O)Nc1cccc(NC(=O)CC2c3ccccc3Oc3ccccc32)c1	nt	nt	89*	0
C[C@H]1CN([C@@H](C)CO)C(=O)Cc2cc(NC(=O)CCN3CCOCC3)ccc2O[C@H]1CN(C)C(=O)Nc1ccc(F)cc1	nt	-0.22	-17	-1
COc1ccc(S(=O)(=O)Nc2ccc3c(c2)C(=O)N([C@@H](C)CO)C[C@H](C)[C@H](CN(C)Cc2ccc(Oc4ccccc4)cc2)O3)cc1	40	-0.33	47	nt
C[C@H]1CN([C@@H](C)CO)C(=O)c2cccc(NC(=O)Nc3ccc4c(c3)OCO4)c2O[C@H]1CN(C)S(=O)(=O)c1ccc(Cl)cc1	107*	0.58	8	-4
